The source of these data is PubChem BioAssay (NCATS).

Experiment [1] concerns the target Cytochrome P450 1A2 (Homo sapiens) (UniProt P05177). In words: p450-cyp1a2 (AID 410; calls by dose curve; also: potency is read from the fitted curve at half-maximal effect). In short, it runs like this:
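20nM CYP1A2 with 100uM Luciferin-ME (at Km) in 100mM KPO4; compound preincubated 10 min, NADPH regeneration added, 60 min at room temperature. Luciferin quantified by luminescence after detection reagent; normalized to 57 uM furafylline.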

Experiment [2] concerns the target Glucocorticoid receptor (Homo sapiens) (UniProt P04150). In words: GR-GFP Redistribution (AID 450;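 active = compounds whose dose series gives a full or clear partial fitted curve of increased nuclear translocation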; also: potency is read from the fitted curve at half-maximal effect). Conditions: U2OS GR-GFP nuclear translocation, laser cytometry, 2 h.
Experiment [3] has the same target. Nature of the experiment: GR-EFC Redistribution (AID 451; calls by dose curve; also: potency is read from the fitted curve at half-maximal effect). As to conditions: CHO-K1 GR-EFC translocation, beta-gal luminescence, 2 h. In short, it runs like this:
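CHO-K1 cells stably expressing nuclear-localized β-gal enzyme acceptor and GR fused C-terminally to the enzyme donor fragment; ligand-driven nuclear translocation restores β-gal by complementation. Compounds titrated up to 46 uM final, 2 h at 37 °C; luminescence read.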

Experiment [4] addresses Mitogen-activated protein kinase 10 (Mus musculus) (UniProt Q61831). Nature of the experiment: JNK3 AlphaScreen Assay (AID 530; active = well fitted curve in either direction with a large enough effect, not every such curve was filed as active;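 also: kinase came from lysate of stimulated human HepG2 cells; potency is read from the fitted curve at half-maximal effect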). The procedure, abridged: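 Inhibitors reduce antibody binding to phosphorylated biotin-cJun, lowering AlphaScreen luminescence. Lysates from HepG2 cells pre-activated by IL-1beta plus TNF-alpha supplied JNK3; compounds were titrated.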
Experiment [5] has as its target 3',5'-cyclic-AMP phosphodiesterase 4B (Homo sapiens) (UniProt Q07343). Nature of the experiment: qHTS Assay for Inhibitors of PDE-IV (AID 607; active = well fitted activation curve with a large enough effect in the main read-out, with a control signal flat, not every such curve was filed as active; also: % of control where 0% means no effect). In short, it runs like this:
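HEK293 ACTOne cells with CNG channel (1000/well), endogenous PDE4; membrane potential dye, compounds up to 22.9 uM final. Fluorescence Ex 535/Em 590; RO 20-1724 (100 uM final) as reference.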

The target in experiment [6] is Guanine nucleotide-binding protein G(i) subunit alpha-1 (Homo sapiens) (UniProt P63096). In words: qHTS Assay for Inhibitors of RGS12 GoLoco Motif Activity (Green Fluorophore) (AID 879).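 Also: 0% = labeled peptide with Gαi1 and full inhibition = labeled peptide alone without protein; negative values mean loss of peptide binding seen as reduced polarization.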 The procedure, abridged: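 Fluorescence polarization assay: 50 nM Gαi1 with 10 nM FITC-labeled RGS12 GoLoco peptide in 10 mM Tris pH 7.5, 150 mM NaCl, 0.1 mM GDP, 0.05% NP40, 10 min at room temperature with compound.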

Experiment [7] addresses Cytochrome P450 2C9 (Homo sapiens) (UniProt P11712). In words: qHTS Assay for Inhibitors and Substrates of Cytochrome P450 2C9 (AID 883). Also: potency is read from the fitted curve at half-maximal effect; nearly all actives have a fitted effect of over 60% in size. The procedure, abridged: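 CYP2C9 deoxyluciferin hydroxylation, 37C, 60 min with NADPH regeneration; 10nM enzyme, 100uM Luciferin-H (KM). Glo detection reagent stopped reaction; luminescence normalized to sulphaphenazole (57uM) full inhibition.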

The target in experiment [8] is Cytochrome P450 3A4 (Homo sapiens) (UniProt P08684). Nature of the experiment: qHTS Assay for Activators of Cytochrome P450 3A4 (AID 885). Also: nearly all actives have a fitted effect of over 65% in size. The procedure, abridged: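 Human CYP3A4 (20 nM) with Luciferin-PPXE at 25 uM (its KM) in 200 mM KPO4; 10 min compound preincubation, then NADPH regeneration and 60 min reaction at RT. Luciferin read by luminescence; normalized to 57 uM ketoconazole full inhibition.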

For experiment [9], the target named is Cytochrome P450 2C19 (Homo sapiens) (UniProt P33261). In words: qHTS Assay for Inhibitors and Substrates of Cytochrome P450 2C19 (AID 899). Also: potency is read from the fitted curve at half-maximal effect; nearly all actives have a fitted effect of over 60% in size. In short, it runs like this:
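In 50mM KPO4, the reaction held 5nM enzyme and KM-level (10uM) Luciferin-H EGE; it ran 60 min at 37C after NADPH regeneration and a 10 min compound preincubation. Luminescence values were scaled to 57uM ketoconazole as complete inhibition.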

Experiment [10] is described as follows: qHTS Assay for Identification of Small Molecule Agonists for Thrombopoietin (TPO) Signaling Pathway (AID 917). Also: potency is read from the fitted curve at half-maximal effect. In short, it runs like this:
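Luminescence from a Glycoprotein IIb promoter–driven luciferase reporter served as read-out in murine Ba/F3 cells carrying the human TPO receptor. Cells, deprived of IL-3 overnight, received compounds with 26 pM TPO and were incubated 24 hrs at 37 C.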

In experiment [11] the target is Muscarinic acetylcholine receptor M1 (Rattus norvegicus) (UniProt P08482). In words: qHTS Assay for Antagonists of Acetylcholine Muscarinic M1 Receptor: Measurement of IP-One Response (AID 944). Also: potency is read from the fitted curve at half-maximal effect; nearly all actives have a fitted effect of over 75% in size. In short, it runs like this: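 CHO cells stably expressing rat M1, pretreated 10 min with compound, then stimulated 30 min with carbachol at EC80 (200 nM) in LiCl-containing buffer pH 7.4; IP1 accumulation read by HTRF competition (665/620 nm).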

Experiment [12] deals with Pyruvate kinase (Leishmania mexicana) (UniProt Q27686). In words: qHTS Validation Assay for Inhibitors of Leishmania Mexicana Pyruvate Kinase (AID 945). Also: potency is read from the fitted curve at half-maximal effect. The procedure, abridged: (§1)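 Purified LmPYK (E451W mutant, 0.2 nM) was incubated 1 h at room temperature with 0.5 mM PEP and 0.1 mM ADP in 50 mM imidazole pH 7.2, 50 mM KCl, 7 mM MgCl2; ATP formed was read by PKLight luminescence, normalized to DMSO wells.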

The target in experiment [13] is Pyruvate kinase PKM (Homo sapiens) (UniProt P14618). In words: qHTS Assay for Activators of Human Muscle Pyruvate Kinase (AID 954; active = well fitted curve in the direction sought with a large enough effect, not every such curve was filed as active;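 also: 0% = uninhibited enzyme and -100% = no enzyme or full thiadiazolimine inhibition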). The procedure, abridged:
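Purified human PKM2 (0.1 nM) with 0.5 mM PEP (Km) and 0.1 mM ADP in 50 mM imidazole pH 7.2, KCl, MgCl2, 1 h at room temperature; ATP formed read by coupled luciferase luminescence. Normalized to no-enzyme/110 uM thiadiazolimine inhibition; 0.3 nM enzyme column for activation.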

The target is the same in experiment [14]. Nature of the experiment: qHTS Assay for Inhibitors of Human Muscle Pyruvate Kinase (AID 958). Conditions: purified human PKM enzyme activity. The procedure, abridged:
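Compound pinned into substrate mix (0.5 mM PEP, 0.1 mM ADP), then 0.1 nM PKM2 added; 1 h, RT. Stop/detection luciferase reagent added, luminescence read. Normalized to no-inhibition and no-enzyme or reference-inhibitor controls.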

The target of experiment [15] is Pyruvate kinase (Leishmania mexicana) (UniProt Q27686). In words: qHTS Validation Assay for Activators of Leishmania Mexicana Pyruvate Kinase (AID 959). In short, it runs like this: as §1
For experiment [16], the target named is Alpha-galactosidase A (Homo sapiens) (UniProt P06280). Nature of the experiment: Counterscreen for Glucocerebrosidase Inhibitors: qHTS Assay for Human alpha-Galactosidase at pH 4.5 (AID 992). Also: 0% is about no effect. In short, it runs like this:
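Human enzyme (2 nM) with 80 uM 4-methylumbelliferyl alpha-D-galactopyranoside in 50 mM citric acid, 0.005% Tween-20, pH 4.5, 20 min at room temperature. Compounds 0.7 nM–77 uM; fluorescence Ex 365/Em 440 after pH 10 stop; AC50 from Hill fits.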

Experiment [17] deals with alpha-glucosidase (Oryza sativa, rice) (UniProt Q653V4). In words: Counterscreen for Glucocerebrosidase Inhibitors: qHTS Assay for Rice alpha-Glucosidase at pH 5.0 (AID 997).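 Also: 0% = full activity with enzyme and -100% = basal without enzyme.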 In short, it runs like this: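 Rice alpha-glucosidase (4 nM final) with 400 uM 4-methylumbelliferyl-alpha-D-glucopyranoside in citrate buffer pH 5.0, 20 min at room temperature, stopped at pH 10; fluorescence 365/440 nm, compounds 0.7 nM–77 uM, AC50 from Hill fits.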

In experiment [18] the target is DNA dC->dU-editing enzyme APOBEC-3G (Homo sapiens) (UniProt Q9HC16). Nature of the experiment: qHTS for inhibitors of Vif-A3G interactions: Validation (AID 588379). Also: potency is read from the fitted curve at half-maximal effect. The procedure, abridged:
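HeLa cells stably expressing Vif and A3G-eYFP, 700 cells/well, incubated overnight at 37 deg C, then exposed to compound overnight at 37 deg C. Inhibition of Vif-mediated degradation read as increased yellow fluorescence (Ex 488/Em 500-530) by laser-scanning cytometry.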

In experiment [19] the test system is Zika virus NS2B-NS3 protease. In words: Primary screen GU AMC qHTS for Zika virus inhibitors (AID 1347154).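 Also: 0% = no-inhibitor control and -100% = no-enzyme control; nearly all actives have a fitted effect of over 70% in size.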 In short, it runs like this:
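Unlinked Zika NS2B hydrophilic domain/NS3 protease domain noncovalent complex (25 nM final) in 10 mM Tris-HCl pH 8.0, 0.01% Tween 20, with AMC peptide substrate. Fluorescence (ex 340, em 450 nm) change over 15 min, room temperature; percent inhibition fitted to 4-parameter Hill equation.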

Experiment [20] in a line: Counterscreen qHTS for small molecule stabilizers of the endoplasmic reticulum resident proteome: GLuc-NoTag assay (AID 1508627). Also: potency is read from the fitted curve at half-maximal effect. In short, it runs like this: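 SH-SY5Y cells stably expressing constitutively secreted GLuc (no SERCaMP tag) were pre-incubated 5 h, treated with compound for 19 h, then 100 nM thapsigargin for 4 h at 37C; medium GLuc read by coelenterazine luminescence.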

Experiment [21] in a line: Cell Viability qHTS for small molecule stabilizers of the endoplasmic reticulum resident proteome (AID 1508629).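 Also: compound exposure about 46 h in total before the viability read.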 Also: potency is read from the fitted curve at half-maximal effect.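 As to max response: human SH-SY5Y neuroblastoma cells carrying the GLuc-SERCaMP reporter; % is scaled to controls: 0 for no effect and ±100 for the full control effect.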 As to conditions: cell viability counter-screen, 100 nM thapsigargin for final 4 h.

“And” between values parts separate entries of the source, which are not always exact repeats. Equal values may be shown once. A number with no mark means an inactive call. Records with an inconclusive call do not appear. The source made the active and inactive calls. Unless noted, calls follow the shape of the dose curve; as a rule, active = well fitted curve in the direction sought with a large enough effect; inconclusive = small, poorly fitted or top-dose-only effect, or another doubt; inactive = no such curve, though single readings can be large; an effect the other way counts as inactive or inconclusive.

Glucocorticoid receptor (Homo sapiens), sequence (P04150 whole entry, looked up): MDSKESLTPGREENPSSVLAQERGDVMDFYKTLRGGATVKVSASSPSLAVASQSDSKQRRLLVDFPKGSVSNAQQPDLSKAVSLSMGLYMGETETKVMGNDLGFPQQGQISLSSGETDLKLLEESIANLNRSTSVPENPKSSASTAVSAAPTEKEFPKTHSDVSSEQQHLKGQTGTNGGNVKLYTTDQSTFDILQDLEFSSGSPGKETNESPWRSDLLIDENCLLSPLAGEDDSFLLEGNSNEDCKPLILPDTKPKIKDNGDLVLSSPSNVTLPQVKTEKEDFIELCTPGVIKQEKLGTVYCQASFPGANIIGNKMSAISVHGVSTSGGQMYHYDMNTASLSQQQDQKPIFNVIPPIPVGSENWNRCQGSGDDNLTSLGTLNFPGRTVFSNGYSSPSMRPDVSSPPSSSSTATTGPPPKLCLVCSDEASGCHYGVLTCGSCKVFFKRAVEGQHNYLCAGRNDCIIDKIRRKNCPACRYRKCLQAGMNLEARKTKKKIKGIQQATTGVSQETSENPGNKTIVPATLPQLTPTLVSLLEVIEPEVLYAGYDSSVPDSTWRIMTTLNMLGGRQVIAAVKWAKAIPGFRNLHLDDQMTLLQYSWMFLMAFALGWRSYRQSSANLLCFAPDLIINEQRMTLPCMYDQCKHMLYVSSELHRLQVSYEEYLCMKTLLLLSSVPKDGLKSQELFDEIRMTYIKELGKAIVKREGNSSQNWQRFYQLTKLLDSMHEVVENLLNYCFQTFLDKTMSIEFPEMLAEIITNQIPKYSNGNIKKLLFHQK
Pyruvate kinase (Leishmania mexicana), sequence (Q27686 2-499 E452W): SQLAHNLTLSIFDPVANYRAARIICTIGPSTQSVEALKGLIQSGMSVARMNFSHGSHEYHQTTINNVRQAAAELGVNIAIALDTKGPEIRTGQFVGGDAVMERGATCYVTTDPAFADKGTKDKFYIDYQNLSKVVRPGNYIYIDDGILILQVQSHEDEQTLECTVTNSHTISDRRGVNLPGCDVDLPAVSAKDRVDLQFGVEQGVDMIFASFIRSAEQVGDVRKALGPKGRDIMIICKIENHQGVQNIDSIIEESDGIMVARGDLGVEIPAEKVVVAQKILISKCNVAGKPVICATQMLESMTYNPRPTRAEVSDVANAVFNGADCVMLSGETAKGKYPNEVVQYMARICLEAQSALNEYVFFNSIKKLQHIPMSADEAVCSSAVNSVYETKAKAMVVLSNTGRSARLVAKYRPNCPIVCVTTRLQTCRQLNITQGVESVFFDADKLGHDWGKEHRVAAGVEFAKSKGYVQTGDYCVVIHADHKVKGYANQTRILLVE
Pyruvate kinase PKM (Homo sapiens), sequence (P14618 whole entry, looked up): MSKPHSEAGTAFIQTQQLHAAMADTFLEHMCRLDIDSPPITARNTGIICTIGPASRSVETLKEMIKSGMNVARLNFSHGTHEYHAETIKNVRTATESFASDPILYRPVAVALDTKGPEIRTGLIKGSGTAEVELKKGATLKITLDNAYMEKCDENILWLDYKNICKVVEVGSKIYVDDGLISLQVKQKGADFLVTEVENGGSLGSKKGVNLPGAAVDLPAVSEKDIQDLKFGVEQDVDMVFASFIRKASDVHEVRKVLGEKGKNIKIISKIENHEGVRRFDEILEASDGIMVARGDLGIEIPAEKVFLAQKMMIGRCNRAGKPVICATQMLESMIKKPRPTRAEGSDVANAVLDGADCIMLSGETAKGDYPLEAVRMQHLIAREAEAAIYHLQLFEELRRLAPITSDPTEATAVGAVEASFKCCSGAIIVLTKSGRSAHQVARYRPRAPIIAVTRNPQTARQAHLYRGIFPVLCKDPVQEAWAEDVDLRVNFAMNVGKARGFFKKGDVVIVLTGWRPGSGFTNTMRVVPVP
Cytochrome P450 1A2 (Homo sapiens), sequence (P05177 whole entry, looked up): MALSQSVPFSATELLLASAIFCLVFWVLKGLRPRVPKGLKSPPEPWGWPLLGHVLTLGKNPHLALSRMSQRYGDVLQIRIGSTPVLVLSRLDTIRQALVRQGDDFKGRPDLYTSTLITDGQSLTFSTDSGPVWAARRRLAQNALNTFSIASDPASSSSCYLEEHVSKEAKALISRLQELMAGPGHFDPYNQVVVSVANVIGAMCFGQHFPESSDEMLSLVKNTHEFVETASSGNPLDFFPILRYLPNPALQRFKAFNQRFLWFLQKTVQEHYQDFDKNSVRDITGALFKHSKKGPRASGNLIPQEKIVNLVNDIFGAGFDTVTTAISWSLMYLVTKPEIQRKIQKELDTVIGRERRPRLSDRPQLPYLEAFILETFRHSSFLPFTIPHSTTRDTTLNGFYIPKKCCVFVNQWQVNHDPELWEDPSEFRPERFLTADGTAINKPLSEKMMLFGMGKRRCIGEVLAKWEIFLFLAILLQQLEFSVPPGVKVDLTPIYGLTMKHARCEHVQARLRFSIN
3',5'-cyclic-AMP phosphodiesterase 4B (Homo sapiens), sequence (Q07343 whole entry, looked up): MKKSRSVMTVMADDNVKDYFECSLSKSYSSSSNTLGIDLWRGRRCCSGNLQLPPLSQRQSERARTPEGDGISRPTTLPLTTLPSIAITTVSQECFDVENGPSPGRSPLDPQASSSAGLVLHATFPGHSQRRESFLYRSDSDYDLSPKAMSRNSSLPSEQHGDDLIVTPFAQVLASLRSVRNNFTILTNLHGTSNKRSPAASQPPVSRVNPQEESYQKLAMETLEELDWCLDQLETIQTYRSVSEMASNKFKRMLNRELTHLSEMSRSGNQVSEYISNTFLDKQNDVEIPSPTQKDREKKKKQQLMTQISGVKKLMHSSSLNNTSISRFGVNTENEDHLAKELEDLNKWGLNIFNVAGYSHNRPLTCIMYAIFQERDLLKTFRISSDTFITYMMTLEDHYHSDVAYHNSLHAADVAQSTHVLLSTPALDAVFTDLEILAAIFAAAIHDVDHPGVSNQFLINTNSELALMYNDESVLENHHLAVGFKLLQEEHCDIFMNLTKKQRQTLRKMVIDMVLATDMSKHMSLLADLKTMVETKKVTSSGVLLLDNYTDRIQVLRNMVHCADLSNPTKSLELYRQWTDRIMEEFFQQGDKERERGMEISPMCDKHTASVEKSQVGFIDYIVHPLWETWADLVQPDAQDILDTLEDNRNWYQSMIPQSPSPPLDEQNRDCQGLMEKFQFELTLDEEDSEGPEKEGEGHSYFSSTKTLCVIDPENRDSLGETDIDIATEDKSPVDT
Cytochrome P450 3A4 (Homo sapiens), sequence (P08684 whole entry, looked up): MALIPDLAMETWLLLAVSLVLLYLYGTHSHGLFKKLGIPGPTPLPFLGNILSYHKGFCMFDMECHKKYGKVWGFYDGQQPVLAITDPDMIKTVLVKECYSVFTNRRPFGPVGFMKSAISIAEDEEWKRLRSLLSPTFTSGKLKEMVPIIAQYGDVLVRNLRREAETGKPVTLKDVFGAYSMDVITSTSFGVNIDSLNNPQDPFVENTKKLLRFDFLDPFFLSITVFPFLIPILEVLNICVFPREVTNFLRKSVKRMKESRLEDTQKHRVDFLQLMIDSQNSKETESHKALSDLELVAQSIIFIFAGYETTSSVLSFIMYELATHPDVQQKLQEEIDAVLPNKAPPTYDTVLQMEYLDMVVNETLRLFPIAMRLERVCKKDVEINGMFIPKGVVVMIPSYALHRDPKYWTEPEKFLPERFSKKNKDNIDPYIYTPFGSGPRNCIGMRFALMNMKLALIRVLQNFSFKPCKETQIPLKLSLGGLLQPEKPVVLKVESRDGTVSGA
Cytochrome P450 2C9 (Homo sapiens), sequence (P11712 whole entry, looked up): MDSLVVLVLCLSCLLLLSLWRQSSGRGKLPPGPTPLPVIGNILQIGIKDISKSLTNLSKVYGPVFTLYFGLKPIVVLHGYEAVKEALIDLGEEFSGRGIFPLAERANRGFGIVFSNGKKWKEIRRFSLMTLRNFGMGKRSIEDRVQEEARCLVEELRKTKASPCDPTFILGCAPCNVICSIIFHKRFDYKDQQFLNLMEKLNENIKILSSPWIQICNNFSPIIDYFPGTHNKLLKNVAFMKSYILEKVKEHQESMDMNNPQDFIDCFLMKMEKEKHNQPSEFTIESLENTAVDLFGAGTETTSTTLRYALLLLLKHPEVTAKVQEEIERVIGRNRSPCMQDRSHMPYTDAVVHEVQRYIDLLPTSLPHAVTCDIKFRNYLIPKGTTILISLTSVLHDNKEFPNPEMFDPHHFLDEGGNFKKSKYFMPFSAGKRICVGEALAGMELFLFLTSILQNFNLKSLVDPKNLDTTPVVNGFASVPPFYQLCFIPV
Guanine nucleotide-binding protein G(i) subunit alpha-1 (Homo sapiens), sequence (P63096 whole entry, looked up): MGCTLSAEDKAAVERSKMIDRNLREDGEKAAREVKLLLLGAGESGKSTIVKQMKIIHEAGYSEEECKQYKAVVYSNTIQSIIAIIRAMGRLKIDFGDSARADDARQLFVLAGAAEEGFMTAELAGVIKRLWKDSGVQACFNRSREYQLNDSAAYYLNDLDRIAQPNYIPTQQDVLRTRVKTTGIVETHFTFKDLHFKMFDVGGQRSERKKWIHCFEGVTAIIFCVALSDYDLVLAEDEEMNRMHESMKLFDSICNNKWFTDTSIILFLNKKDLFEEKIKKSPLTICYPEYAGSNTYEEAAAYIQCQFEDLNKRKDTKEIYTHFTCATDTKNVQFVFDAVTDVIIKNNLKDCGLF
DNA dC->dU-editing enzyme APOBEC-3G (Homo sapiens), sequence (Q9HC16 whole entry, looked up): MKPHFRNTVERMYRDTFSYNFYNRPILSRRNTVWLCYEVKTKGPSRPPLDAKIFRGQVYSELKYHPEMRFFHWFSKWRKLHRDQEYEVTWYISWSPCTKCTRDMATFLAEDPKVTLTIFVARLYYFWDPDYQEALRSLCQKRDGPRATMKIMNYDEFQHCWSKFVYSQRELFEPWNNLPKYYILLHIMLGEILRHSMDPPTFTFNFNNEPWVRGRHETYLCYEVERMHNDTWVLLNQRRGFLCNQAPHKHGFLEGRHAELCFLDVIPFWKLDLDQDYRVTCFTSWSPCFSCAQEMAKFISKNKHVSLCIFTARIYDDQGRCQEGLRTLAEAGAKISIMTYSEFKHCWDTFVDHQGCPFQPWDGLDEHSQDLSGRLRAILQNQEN

In the case of `CN(C)c1ccc(/C=C2/C(=O)Nc3ccccc32)cc1`, the Potency is 398 nM (active) and 100 nM (active) in experiment [1]; over 46 µM in experiment [2]; over 46 µM in experiment [3]; 5.01 µM (active) in [4]; 5.01 µM (active) in experiment [7]; 20 µM (active) in experiment [9]. The Potency was 0.0631 µM (active) in experiment [10]; 14.1 µM (active) in [11]; 3.16 µM (active) in experiment [12]; 3.16 µM (active) in experiment [14]; 26.6 µM (active) in experiment [18]; 35.5 µM (active) in experiment [20]. Also, the Potency entry in experiment [5], in experiment [8], in experiment [15] and in experiment [19] was “inactive” each time. In addition, the result in [6], in experiment [13], in [16] and in experiment [17] was inactive. The max response in experiment [21] is 8.84%.

Regarding `CC(C)ON(C(C(=O)NO)C(C)C)S(=O)(=O)c1ccc(-c2ccccc2)cc1` (centres undefined), the Potency entry in experiment [19] and in experiment [20] was “inactive” each time. Moreover, the Potency in experiment [21] was 12.6 µM (active).
